Experiment [1] can be described thus: blockers of polyQ-driven CASP3 activation – cell-based (AID 1583). The conditions noted are these: polyglutamine-induced caspase-3 activation, cell assay; stronger effect = higher value;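 tested at 10 µM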.
Experiment [2] is described as follows: yeast 75Q aggregation reduction – 75Q-TubU reporter (AID 1593). The following applies: Yeast 75Q polyglutamine aggregation reporter.
The nature of experiment [3]: blockers of cytochrome c efflux from mitochondria – biochemical, purified mitochondria (AID 1603).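 Further: mouse liver mitochondria challenged with calcium chloride; signal normalized to the plate average as 100%.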 The following applies: stronger effect = lower value.
Experiment [4] is described as follows: EMT-state selective cytotoxicity in co-culture – imaging, PC-3E GFP, TEM4-18 mCherry, primary screen (AID 1345086;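 active means compounds killing one labelled cell type while sparing the other, by normalised counts and ratio limits, not self-fluorescent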;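 on all read-outs here: cells exposed to compound for 72 h before imaging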;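 on red/green cell ratio (normalised): normalised mesenchymal count divided by normalised epithelial count so high means epithelial killing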). The conditions noted are these: PC-3E GFP / TEM4-18 mCherry co-culture, imaging cell counts, at 1 µM; for red/green cell ratio (normalised): actives lie on both sides, counts scaled to control wells, 1 = unselective.
Experiment [5] has as its target Mitogen-activated protein kinase 7 (Homo sapiens) (UniProt Q13164). In words: Gal4-ERK5 driven luciferase induction – cell-based, HTS, primary screen (AID 1508626;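 active means luciferase signal above three times the same-plate solvent-only control wells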;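 further: luciferase driven by Gal4-ERK5 fusion binding five Gal4 sites before minimal TATA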). The following applies: HeLa Gal4-ERK5 transactivation, 18 h, at 5 µM, stronger effect = higher value.
Experiment [6] can be described thus: P. berghei load reduction in hepatocytes – cell-based, HepG2, luciferase luminescence, HepG2 viability, primary screen (AID 624349; in the data active means parasite load remaining mostly below about 12%, no sharp cut-off; inactive means mostly above about 10%;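 further: 100% = mean of DMSO negative control wells on the same plate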). The following applies: P. berghei liver stage in HepG2, luciferase luminescence, concentration not given here; parasite load remaining: stronger effect = lower value; viability: measured here: HepG2 viability without parasites.
Experiment [7] relates to Aerobactin synthetase IucA (Klebsiella pneumoniae). In words: inhibition of K. pneumoniae IucA enzyme – biochemical, Tocris library, absorbance (AID 1345561; call rule not given here;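 further: 100% = enzyme without compound and 0% = no enzyme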). The conditions noted are these: purified IucA enzyme assay, absorbance (OD) read-out; stronger effect = lower value;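 tested at 8 µM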.
The nature of experiment [8]: viability loss in pontine glioma line – cell-based, SU-DIPG-XVII, MIPE5.0, CellTiter-Glo, qHTS, dose response (AID 1347060; cut-off not given, nearly all actives have AC50 up to about 26 µM;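 on AC50: cells exposed to compound for 48 hours before viability readout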). The conditions noted are these: CellTiter-Glo ATP luminescence. In general terms: ATP-based viability assays read luminescence as a measure of living cells.
Experiment [9] is described as follows: viability loss in pontine glioma line – cell-based, JHH-DIPG-1, MIPE4.0, CellTiter-Glo, qHTS, dose response (AID 1347062; cut-off not given, nearly all actives have AC50 up to about 27 µM;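 on AC50: cells exposed to compound for two days before readout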). The following applies: JHH-DIPG-1 viability, CellTiter-Glo ATP luminescence.
Experiment [10] is described as follows: viability loss in pontine glioma line – cell-based, SU-DIPG-XIII, MIPE5.0, CellTiter-Glo, qHTS, dose response (AID 1347064; cut-off not given, nearly all actives have AC50 up to about 23 µM;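 further: cells exposed to compound for 48 hours before the viability read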). The following applies: CellTiter-Glo ATP luminescence.
Experiment [11] is described as follows: viability loss in pontine glioma line – cell-based, SU-DIPG-XXV, MIPE5.0, CellTiter-Glo, qHTS, dose response (AID 1347065; cut-off not given, nearly all actives have AC50 up to about 26 µM;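 further: cells exposed to compound for 48 hours before ATP readout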). The conditions noted are these: CellTiter-Glo ATP luminescence.
A short description of experiment [12]: growth inhibition of DIPG cells – cell-based, MIPE4.0 library, CellTiter-Glo luminescence, qHTS (AID 1347066; cut-off not given, nearly all actives have AC50 up to about 30 µM;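 further: cells exposed to compound for 48 hours before readout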). The conditions noted are these: SU-DIPG-VI viability, CellTiter-Glo ATP luminescence.
Experiment [13] in a line: JHH-DIPG-1 glioma cell viability, MIPE5.0 library, CellTiter-Glo luminescence, qHTS (AID 1347067; cut-off not given, nearly all actives have AC50 up to about 26 µM;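 further: cells exposed to compound for 48 hours before readout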). The conditions noted are these: JHH-DIPG-1 glioma viability, CellTiter-Glo ATP luminescence.
Experiment [14] can be described thus: growth inhibition of DIPG cells – cell-based, MIPE5.0 library, qHTS (AID 1347068; cut-off not given, nearly all actives have IC50 up to about 30 µM). The conditions noted are these: SU-DIPG-XXV viability. Background: In qHTS, concentration-response curves come from the screen itself.
Experiment [15] in a line: viability loss with induced miR-34 in A549 – imaging, A549 dox-inducible miR-34, nuclei and caspase counts, primary screen (AID 1347080;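 active means compounds whose cell count with miR-34 switched on is under 0.7 times the count with it off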). The following applies: A549 miR-34 inducible, Hoechst nuclei count, 48 h.
Experiment [16] in a line: MELAS cybrid and Rieske KO viability enhancers – cell-based, MELAS cybrids, Rieske KO mouse fibroblasts, CellTiter-Glo, primary screen (AID 1508586;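 active means mean z-score across replicates of 1.96 or higher in either the MELAS or the Rieske mutant cell line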;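 further: z relative to plate mean and SD of compound and empty wells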). The conditions noted are these: low glucose.
Experiment [17] can be described thus: galactose survival enhancers in mitochondrial complex I cybrids – cell-based, galactose medium, ATP luminescence, primary screen (AID 1645843;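 active means z-score of at least 1.8 in each of two replicates, scored against plate mean and spread of sample wells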;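 further: positive z means more ATP and so rescue of galactose-driven cybrid death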). The following applies: complex I mutant cybrid cells, 72 h, stronger effect = higher value.
A short description of experiment [18]: compounds altering HSF1 focus formation in cells – imaging, Selleck Cancer Library (AID 1347162; in the data active means plate-normalised HSF1 focus index below about 0.46). The following applies: human cells, HSF1 nuclear foci imaging, at 10 µM; SSMD: measured here: HSF1 foci SSMD mean; cell count: measured here: cell number; plate-normalised HSF1 focus index: stronger effect = lower value.
Experiment [19] is described as follows: drug combination growth inhibition, ovarian cancer – cell-based, oncology-focused library, rucaparib conditional, profiling panel (AID 1508598). The conditions noted are these: patient-derived ovarian cancer cells, CellTiter-Glo viability, 144 h, stronger effect = lower value.
[20] abbreviates: measured here: epithelial PC-3E GFP cell survival.
The mark [21] stands for this setting: measured here: mesenchymal TEM4-18 mCherry cell survival.
[22] abbreviates: stronger effect = lower value, cell number ratio, induced over uninduced.
Where [23] appears, read: measured here: relative caspase fold change +Dox/-Dox.
Setting [24] is: measured here: total cells with miR-34 induction, stronger effect = lower value.
[25] abbreviates: measured here: total cells without miR-34 induction.
Where [26] appears, read: MELAS cybrid survival, CellTiter-Glo 48 h, stronger effect = higher value.
[27] abbreviates: Rieske KO mouse fibroblast survival, CellTiter-Glo 72 h.

As a reminder, the inhibition is the relative decrease from the control value, in per cent. As a reminder, the viability is a read-out of living cells in per cent, often relative to untreated cells. The remaining activity is the signal under treatment as a percentage of the control signal. As a reminder, the AC50 is the midpoint of the concentration-response curve, whichever way the signal moves.

Several values for one entry are separate records, joined by “and”; a condition that tells them apart may be missing. Equal entries are not always repeated. Inconclusive results are not listed. Activity calls are given as the source filed them.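 How the source made its calls, unless noted: active means normalized viability below 100% at a tested concentration; inactive means the rest.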

Chain of Mitogen-activated protein kinase 7 (Homo sapiens) (Q13164 whole entry, looked up, the tested form may be a part): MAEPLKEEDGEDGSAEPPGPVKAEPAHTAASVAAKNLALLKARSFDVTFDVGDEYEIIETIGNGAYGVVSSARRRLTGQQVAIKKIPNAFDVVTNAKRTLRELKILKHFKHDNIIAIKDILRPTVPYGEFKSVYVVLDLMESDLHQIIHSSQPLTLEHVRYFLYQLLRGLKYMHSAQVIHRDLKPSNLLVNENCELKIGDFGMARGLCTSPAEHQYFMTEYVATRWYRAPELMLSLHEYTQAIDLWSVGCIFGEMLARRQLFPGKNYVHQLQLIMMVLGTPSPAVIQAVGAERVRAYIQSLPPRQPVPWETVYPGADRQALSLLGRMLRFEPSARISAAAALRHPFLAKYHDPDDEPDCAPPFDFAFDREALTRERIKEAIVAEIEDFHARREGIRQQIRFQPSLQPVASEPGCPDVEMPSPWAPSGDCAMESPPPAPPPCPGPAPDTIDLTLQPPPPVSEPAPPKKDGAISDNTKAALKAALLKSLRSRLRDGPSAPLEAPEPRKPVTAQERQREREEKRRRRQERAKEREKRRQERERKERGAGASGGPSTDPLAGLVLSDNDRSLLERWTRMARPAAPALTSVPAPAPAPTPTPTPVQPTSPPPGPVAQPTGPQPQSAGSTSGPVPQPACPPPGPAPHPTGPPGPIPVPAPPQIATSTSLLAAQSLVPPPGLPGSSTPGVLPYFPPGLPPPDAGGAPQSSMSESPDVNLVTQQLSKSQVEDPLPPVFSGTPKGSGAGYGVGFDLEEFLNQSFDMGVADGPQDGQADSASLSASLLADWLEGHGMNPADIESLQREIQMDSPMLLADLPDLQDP

With `NC(Cc1ccc(F)cc1)C(=O)O` (stereo unspecified), the inhibition in experiment [1] turned out to be 10.4%. Besides, in [2], the score came to 1.23. The cytochrome c release ratio in [3] is 0.78. The red/green cell ratio (normalised) in experiment [4] is 0.96 (inactive). Besides, the figures for the normalised cell number in experiment [4] (setting [20]) and in [4] (setting [21]) were 0.88 and 0.84, respectively. The luciferase signal in experiment [5] was 100 AU (inactive).

With `CC1CCC2(OC1)OC1CC3C4CC[C@H]5C[C@@H](O)CC[C@]5(C)C4CC(=O)[C@]3(C)C1C2C` (stereo partly specified), the inhibition in experiment [1] turned out to be 11.6%. The same compound had a score in [2] of 1.42. For the same compound, the cytochrome c release ratio in experiment [3] was found to be 1.08. Moreover, in experiment [6], the parasite load remaining is 106% (inactive) and the viability came to 69.7%. Besides, the red/green cell ratio (normalised) in [4] is 1.26 (inactive). Moreover, the normalised cell number in experiment [4] (setting [20]) turned out to be 1.02. In [4] (setting [21]), the normalised cell number was determined as 1.27.

For the compound `CC(C)CC(NC(=O)CCN)C(=O)O` (stereo unspecified), the inhibition in experiment [1] came out at 1.74%. In [2], this compound yielded a score of 1.04. In experiment [3], the cytochrome c release ratio was determined as 1.04. Further, the red/green cell ratio (normalised) in experiment [4] is 1.07 (inactive). For the same compound, the normalised cell number in experiment [4] (setting [20]) amounted to 1.22; in [4] (setting [21]) it was 1.31.

As to `CC[C@H](C)C(=O)O[C@H]1CCC=C2C=C[C@H](C)C(CCC3C[C@@H](O)CC(=O)O3)[C@H]21` (stereo partly specified), the inhibition in [1] is -3.44%. Besides, the score in experiment [2] amounted to 0.88. The cytochrome c release ratio in experiment [3] amounted to 1.24. Further, the red/green cell ratio (normalised) in [4] was 0.93 (inactive). For the same compound, the normalised cell number in experiment [4] (setting [20]) came out at 0.95; in [4] (setting [21]), 0.89.

As to `Oc1ccc2ccccc2c1SSc1c(O)ccc2ccccc12`, the parasite load remaining in experiment [6] is 35.3% (inactive). For the same compound, the viability in experiment [6] is 87.1%. For the same compound, in experiment [7], the remaining activity is 112% (inactive). For the same compound, the AC50 in experiment [8] was 14.8 µM (active); in experiment [9], 23.5 µM (active); in experiment [10], 14.8 µM (active); in experiment [11] it was 11.8 µM (active); in [12], 23.5 µM (active); in experiment [13], 10.5 µM (active). The compound was called inactive in experiment [14]. Also, the fold change in experiment [15] (setting [22]) is 0.974 (inactive) and 0.952 (inactive) and 0.85 (inactive); in experiment [15] (setting [23]), 1 and 0.368 and 2.34. For the same compound, the cell count is 7700 and 7960 and 7720 in experiment [15] (setting [24]); 7910 and 8360 and 9070 in experiment [15] (setting [25]). Further, the z-score was 2.05 (active) in experiment [16] (setting [26]); -0.0374 in experiment [16] (setting [27]); -1.38 (inactive) and -0.86 (inactive) in experiment [17].

Take `O=c1[nH]c(-c2ccc(C(F)(F)F)cc2)nc2c1CSCC2`: the remaining activity in experiment [7] is 117% (inactive). Further, the compound was classed as inactive in experiment [8], in experiment [9], in [13] and in experiment [14]. Besides, the fold change in [15] (setting [22]) was 0.924 (inactive) and 0.863 (inactive) and 0.929 (inactive); in [15] (setting [23]), 0.982 and 0.937 and 1.32. Also, the cell count was 4310 and 5060 and 7820 in experiment [15] (setting [24]); 4660 and 5860 and 8410 in experiment [15] (setting [25]); 7170 in experiment [18]. Besides, in experiment [18], the SSMD was 1.98. Also, the plate-normalised HSF1 focus index in [18] is 1.12 (inactive). In addition, the z-score is -0.501 (inactive) in experiment [16] (setting [26]), 0.33 in experiment [16] (setting [27]) and 0.565 (inactive) in experiment [17]. In addition, the viability was 100% (inactive) in [19] (at 0.000305 µM, OCI-C5x cells, with rucaparib 10 µM, 100% = cells with rucaparib alone); 93.7% (active) in [19] (at 0.000305 µM, OCI-C5x cells, without rucaparib); 98.7% (active) in experiment [19] (at 0.000305 µM, OCI-P5x cells, with rucaparib 20 µM, 100% = cells with rucaparib alone); 103% (inactive) in experiment [19] (at 0.000305 µM, OCI-P5x cells, without rucaparib); 108% (inactive) in experiment [19] (at 0.00122 µM, OCI-C5x cells, with rucaparib 10 µM, 100% = cells with rucaparib alone); 99.5% (active) in experiment [19] (at 0.00122 µM, OCI-C5x cells, without rucaparib). The viability in experiment [19] (at 0.00122 µM, OCI-P5x cells, with rucaparib 20 µM, 100% = cells with rucaparib alone) was 107% (inactive); in [19] (at 0.00122 µM, OCI-P5x cells, without rucaparib), 106% (inactive); in experiment [19] (at 0.00488 µM, OCI-C5x cells, with rucaparib 10 µM, 100% = cells with rucaparib alone) it was 121% (inactive); in experiment [19] (at 0.00488 µM, OCI-C5x cells, without rucaparib), 102% (inactive); in experiment [19] (at 0.00488 µM, OCI-P5x cells, with rucaparib 20 µM, 100% = cells with rucaparib alone), 110% (inactive); in experiment [19] (at 0.00488 µM, OCI-P5x cells, without rucaparib), 99.8% (active). Besides, the viability in experiment [19] (at 0.0195 µM, OCI-C5x cells, with rucaparib 10 µM, 100% = cells with rucaparib alone) was 109% (inactive); in [19] (at 0.0195 µM, OCI-C5x cells, without rucaparib) it was 102% (inactive); in experiment [19] (at 0.0195 µM, OCI-P5x cells, with rucaparib 20 µM, 100% = cells with rucaparib alone) it was 114% (inactive); in experiment [19] (at 0.0195 µM, OCI-P5x cells, without rucaparib), 113% (inactive); in [19] (at 0.0781 µM, OCI-C5x cells, with rucaparib 10 µM, 100% = cells with rucaparib alone), 110% (inactive); in [19] (at 0.0781 µM, OCI-C5x cells, without rucaparib) it was 104% (inactive). Moreover, the viability is 106% (inactive) in experiment [19] (at 0.0781 µM, OCI-P5x cells, with rucaparib 20 µM, 100% = cells with rucaparib alone); 105% (inactive) in experiment [19] (at 0.0781 µM, OCI-P5x cells, without rucaparib); 107% (inactive) in [19] (at 0.313 µM, OCI-C5x cells, with rucaparib 10 µM, 100% = cells with rucaparib alone); 102% (inactive) in experiment [19] (at 0.313 µM, OCI-C5x cells, without rucaparib); 105% (inactive) in [19] (at 0.313 µM, OCI-P5x cells, with rucaparib 20 µM, 100% = cells with rucaparib alone); 94.6% (active) in experiment [19] (at 0.313 µM, OCI-P5x cells, without rucaparib). Further, the viability in experiment [19] (at 1.25 µM, OCI-C5x cells, with rucaparib 10 µM, 100% = cells with rucaparib alone) was 107% (inactive); in experiment [19] (at 1.25 µM, OCI-C5x cells, without rucaparib) it was 99.4% (active); in [19] (at 1.25 µM, OCI-P5x cells, with rucaparib 20 µM, 100% = cells with rucaparib alone), 113% (inactive); in experiment [19] (at 1.25 µM, OCI-P5x cells, without rucaparib), 103% (inactive); in [19] (at 5 µM, OCI-C5x cells, with rucaparib 10 µM, 100% = cells with rucaparib alone), 115% (inactive); in experiment [19] (at 5 µM, OCI-C5x cells, without rucaparib) it was 112% (inactive). Moreover, the viability in experiment [19] (at 5 µM, OCI-P5x cells, with rucaparib 20 µM, 100% = cells with rucaparib alone) is 105% (inactive); in [19] (at 5 µM, OCI-P5x cells, without rucaparib) it was 99% (active).

The record behind these values is PubChem BioAssay.
